Screens from PubChem.
SRC1 TRFRET art = TR-FRET artefact, counter-screen to PPARgamma/SRC-1 agonist assay; TR-FRET detection artefact counter-screen, emission ratio; active compounds read high; TR-FRET ratio at 8 µM; hit rate 0.34% among 99,000; AID 1051; in the data active = TR-FRET ratio above about 2300
PPARg SRC1 recr = PPARgamma-driven SRC-1 recruitment agonism; P37231; PPARgamma-SRC-1 coactivator recruitment biochemical assay; activation, % at 8 µM; hit rate 0.41% among 200,000; AID 631; in the data active = activation above about 19%;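 note: 0% = DMSO and 100% = reference agonist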
Target sequence (P37231 whole entry, looked up): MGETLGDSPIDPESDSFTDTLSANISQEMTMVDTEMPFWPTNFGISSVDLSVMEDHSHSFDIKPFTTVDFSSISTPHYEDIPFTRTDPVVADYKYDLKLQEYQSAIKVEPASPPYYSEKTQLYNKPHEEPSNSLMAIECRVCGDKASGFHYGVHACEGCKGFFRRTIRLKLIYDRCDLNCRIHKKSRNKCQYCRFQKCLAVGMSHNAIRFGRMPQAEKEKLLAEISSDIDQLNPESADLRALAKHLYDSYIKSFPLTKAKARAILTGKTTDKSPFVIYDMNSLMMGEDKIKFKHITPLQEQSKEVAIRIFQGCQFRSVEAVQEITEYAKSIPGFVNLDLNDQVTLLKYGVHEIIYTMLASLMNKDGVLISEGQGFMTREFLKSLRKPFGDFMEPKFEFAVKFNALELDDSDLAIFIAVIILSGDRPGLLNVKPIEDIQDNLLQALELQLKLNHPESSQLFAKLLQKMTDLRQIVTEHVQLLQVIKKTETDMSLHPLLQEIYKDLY
SRC3 TRFRET art = flags TR-FRET format artefacts in PPARgamma SRC-3 recruitment agonist screen. TR-FRET artefact counter-screen, PPARgamma/SRC-3 format; active compounds read high. TR-FRET ratio at 8 µM. hit rate 0.39% among 99,000
PPARg SRC3 recr = promotes SRC-3 coactivator recruitment by human PPARgamma; P37231; biochemical PPARgamma/SRC-3 coactivator recruitment assay; activation, % at 8 µM; hit rate 0.26% among 200,000; AID 731; in the data active = activation above about 23%;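 note: 0% = DMSO and 100% = reference agonist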
SRC2 TRFRET art = TR-FRET artefact, counter-screen to PPARgamma/SRC-2 agonist assay | active compounds read high | TR-FRET ratio at 8 µM | hit rate 0.4% among 200,000
PPARg SRC-2 ag = PPARgamma-driven SRC-2 recruitment agonism; AID 1032; PPARgamma LBD-SRC-2 recruitment, biochemical; activation, % at 8 µM; P37231; hit rate 0.34% among 200,000; in the data active = activation above about 22%;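 note: 0% = vehicle and 100% = reference agonist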
* = called active by the depositor; . = no result given. In the library only some 0.9% were active in any assay of this set; here they are far more common. Cut-off read from the data, not from the text of the source, unless noted: active = TR-FRET ratio above about 2000; inactive = the rest.

SMILES	SRC1 TRFRET art	PPARg SRC1 recr	SRC3 TRFRET art	PPARg SRC3 recr	SRC2 TRFRET art	PPARg SRC-2 ag
O=C(COC(=O)c1cc(Br)ccc1O)Nc1cc(S(=O)(=O)N2CCCC2)ccc1Cl	2170	0	2102*	2	1710	-3
CCc1ccc2oc(C(=O)Nc3ccc(S(N)(=O)=O)cc3)c(C)c2c1	2324*	1	1772	3	1875	8
CC1CCc2nc(NC(=O)Nc3ccc4c(c3)OCO4)sc2C1 (stereo not drawn)	2026	5	1544	-2	1622	-3
N#Cc1ccccc1Sc1ccccc1C(=O)OCC(=O)NC12CC3CC(CC(C3)C1)C2	2330*	0	3416*	1	2682*	-11
S=C(c1cn(CCOc2ccccc2)c2ccccc12)N1CCCC1	.	-1	.	7	1705	1
COc1ccc2nc(C)cc(SCC(=O)Nc3c(C)cccc3C)c2c1	2033	-3	2003	10	1994*	26*
CN(C)CCCN(C(=O)c1ccc2c(c1)CCCC2)c1nc2c(F)cccc2s1	1620	0	1570	-3	1385	2
COc1ccc(-c2ccc(C#N)c(SCC(=O)OCc3ccccc3)n2)cc1OC	.	-4	.	5	2143*	-1
O=C(c1ccco1)N1N=C(c2ccc(Cl)cc2)CC1(O)C(F)(F)F (stereo not drawn)	1753	5	1690	6	1680	3
CC(NC(=O)COc1ccccc1)C(c1ccccc1)N1CCN(C)CC1 (stereo not drawn)	2331*	9	1665	1	1583	7
O/N=C(\c1ccc(Cl)cc1Cl)c1ncc(C(F)(F)F)cc1Cl	.	-1	.	8	1654	8
Cc1cc(Br)ccc1NC(=O)CN1C(=O)C2C3CC(c4ccccc4)C(C3)C2C1=O (stereo not drawn)	.	4	.	-3	1674	12
Cc1[nH]nc2c1C(c1ccc(-c3ccc(Cl)cc3)o1)C(C#N)=C(N)O2 (stereo not drawn)	1928	7	1758	4	1664	23*
CCOc1ccc(-c2n[nH]c(=S)o2)cc1	2049	16	1733	6	1808	6
CC(C)c1ccccc1-n1c(SCC(=O)N2CCc3ccccc3C2)nc2ccccc2c1=O	1834	3	1635	2	1633	10
Cc1cccc(C(=O)NC(C(=O)Nc2ccccc2N2CCOCC2)C(C)C)c1 (stereo not drawn)	2021	16	1653	2	1538	-3
COc1ccc(N2CC(NC(=O)Nc3ccccc3)CC2=O)cc1 (stereo not drawn)	1759	0	1550	11	1485	8
Cc1nc(N2CCN(S(=O)(=O)c3ccccc3C#N)CC2)c2c(-c3cccs3)csc2n1	2227	0	2725*	-1	1511	-1
O=c1cnnc(SCc2ccc([N+](=O)[O-])cc2)[nH]1	1538	79*	1609	73*	1688	45*
Cc1cc(Nc2ccc3c(c2)OCCO3)c2cc(Cl)ccc2n1	1738	-5	1442	2	1632	-8
CC(NC(=O)COC(=O)CCc1ccccc1)c1ccccc1 (stereo not drawn)	1515	-4	1533	1	1643	-2
COC(=O)c1c(NC(=O)COC(=O)[C@@H](NS(=O)(=O)c2ccc(C)cc2)C(C)C)sc2c1CCC2	2338*	0	1800	3	1637	6
COC(=O)c1ccc(COC(=O)c2ccc(S(=O)(=O)N3CCC(C)CC3)cc2)o1	.	21*	.	7	1607	7
O=C(Nc1cccc(S(=O)(=O)NC2=NCCCCC2)c1)c1cc(-c2ccc(Cl)cc2)nc2ccccc12	2062	0	2132*	4	1927	9
O=C(CSc1cccc[n+]1[O-])Nc1ccc(N2CCOCC2)cc1	1996	19	1737	5	1639	7
SMILES	SRC1 TRFRET art	PPARg SRC1 recr	SRC3 TRFRET art	PPARg SRC3 recr	SRC2 TRFRET art	PPARg SRC-2 ag
c1ccc2[nH]c3cc4ncnc4cc3nc2c1	1830	22*	1699	15	1543	8
O=C(NN1CCCCC1)c1ccc(COc2ccc(Cl)cc2)cc1	1916	-1	1337	3	1582	5
CC(C)(C)c1cc(C(=S)N2CCN(CCO)CC2)cc(C(C)(C)C)c1O	.	6	.	28*	1569	10
Cc1ccccc1OCc1nc2ccccc2[nH]1	1770	3	1739	-1	1505	2
Cc1ccccc1C(=O)N1CCc2cc(-c3nc(NC(=O)Cc4ccc5c(c4)OCO5)sc3C)ccc21	2310	9	2401*	9	2157*	2
COc1ccc(/C=N/NC(=O)c2ccc(O)cc2O)cc1CSc1ccccn1	1823	7	1545	3	1568	14
O=C(c1cn(-c2ccccc2)nc1-c1cccs1)N1CCN(c2ccc(F)cc2)CC1	.	12	.	12	2165*	3
O=Cc1sc(N2CCOCC2)nc1-c1ccccc1	2073	2	2197*	14	1731	4
CCN(CC)S(=O)(=O)c1cc(NC(=O)c2ccc(Br)s2)ccc1C	2789*	0	1805	7	1640	14
O=C(C1=C(O)C(=O)N(CC2CCCO2)C1c1cccnc1)c1ccco1 (stereo not drawn)	.	3	.	7	1600	3
CN(C)S(=O)(=O)c1cccc(NC(=O)c2cc(-c3cccs3)nn2-c2cccc(Cl)c2)c1	2166	11	2416*	8	2193*	9
O=C1COc2ccc(C(=O)COC(=O)C3CCN(S(=O)(=O)c4cccs4)CC3)cc2N1	.	10	.	17	1626	12
CN(C)S(=O)(=O)c1ccc(Cl)c(NC(=O)CSc2nnnn2-c2ccc(O)cc2)c1	2160	7	1580	1	2002*	-3
O=C(CSc1nnc(-c2ccc(F)cc2)c2ccccc12)Nc1c(F)cccc1F	1814	8	1547	-1	1603	17
CCCCN(CC)CCCNC(=O)CC1Nc2ccccc2NC1=O (stereo not drawn)	.	11	.	13	1542	22*
O=C(NCCCn1ccnc1)c1ccc(N2CCCCC2)c([N+](=O)[O-])c1	2086	3	1542	2	1828	17
CCn1c(=O)c(=O)[nH]c2cc(C(=O)NC3CC3)ccc21	1982	3	1661	0	1462	2
Cc1c(N=C2N=C(NC(=O)Nc3ccc(Cl)cc3)c3ccccc32)c(=O)n(-c2ccccc2)n1C	1768	8	1685	2	1611	-4
CCN(CC)c1ccc(/C=c2\sc3nc4ccccc4n3c2=O)c(O)c1	5472*	13	4506*	7	3056*	6
N#Cc1c(-c2ccccc2)cc(-c2ccccc2)nc1SCc1nnc(-c2ccccc2)o1	.	86*	.	-4	1373	4
COc1ccccc1NC(=O)c1ccc(-n2cncn2)nc1	1830	-5	1488	-4	1534	0
COc1c(C)cc(C(=O)C2CCCN(C(=O)CCc3scnc3C)C2)cc1C (stereo not drawn)	1608	4	1351	-2	1612	10
CSc1cccc(NC(=O)CN2C(=O)c3ccccc3S2(=O)=O)c1	.	0	.	21	1521	22*
O=C(CSc1nnc(-c2ccc(F)cc2)c2ccccc12)Nc1ccccc1Cl	1880	2	2763*	-1	1884	8
